SNCA viab count = GF-AFC viability counterscreen for inhibitors of alpha-synuclein gene (SNCA) expression; HEK-293-SNCA-luc viability, GF-AFC fluorescence, 24 h; Potency, µM (titrated, usually from 57.1 µM), for inactives: at the highest dose activity change, negative = cytotoxicity, usual class: cytotoxic; 0.12% of 150,000 active; AID 1671193, 2021;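 note: potency is the fitted concentration of half-maximal effect; 0% = DMSO-treated cells and -100% = medium-only wells without cells; nearly all actives have a fitted effect of over 30% in size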
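HEK-293-SNCA-luc cells (1500/well) plated 24 h, then exposed 24 h to a dilution series; GF-AFC added 30 min at 37C, fluorescence 405/540 nm; normalised to medium-only and DMSO wells, Hill fit.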
IP6K1 inhibitor = Primary qHTS assay for small molecule inhibitors of Inositol hexaphosphate kinase 1 (IP6K1); Inositol hexakisphosphate kinase 1 (Homo sapiens), Q92551; IP6K1 kinase, ADP-Glo luminescence, 2 h; hits give low values; activity change, % (series mostly up to about 58 µM); 0.81% of 140,000 active; in the data active = activity change below about -25%; note: % is set by controls: 0 for no effect and ±100 for the full control effect
Target sequence (Q92551 whole entry, looked up): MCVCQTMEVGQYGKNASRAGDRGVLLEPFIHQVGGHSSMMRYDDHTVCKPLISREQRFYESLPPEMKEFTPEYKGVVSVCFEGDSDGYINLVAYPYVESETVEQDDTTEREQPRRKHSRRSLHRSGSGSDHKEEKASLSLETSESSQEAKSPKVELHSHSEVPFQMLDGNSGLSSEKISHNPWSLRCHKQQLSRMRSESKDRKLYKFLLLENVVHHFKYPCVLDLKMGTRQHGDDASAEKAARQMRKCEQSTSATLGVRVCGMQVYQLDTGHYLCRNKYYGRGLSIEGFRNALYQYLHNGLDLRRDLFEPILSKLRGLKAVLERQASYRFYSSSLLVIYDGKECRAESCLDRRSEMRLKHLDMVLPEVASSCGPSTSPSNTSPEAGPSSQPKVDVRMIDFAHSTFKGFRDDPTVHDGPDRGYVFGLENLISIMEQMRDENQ
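ADP-Glo luminescence measures ADP made by human IP6K1 during a 2 h RT reaction with ATP/IP6 (mix at 1.3 mM/130 uM); top library doses 57.5 and 19.1 uM final.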
KDM5B inh = Primary screen for KDM5B Histone Demethylases FDH-coupled qHTS | KDM5B demethylase, FDH-coupled NADH fluorescence (FDH is formaldehyde dehydrogenase) | Potency, µM (series often up to 57.7 µM), hits mostly inhibitors | 2.6% of 220,000 active | Lysine-specific demethylase 5B (Homo sapiens), Q9UGL1; note: potency is the fitted concentration of half-maximal effect; 0% is about no effect; nearly all actives have a fitted effect of over 70% in size
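Here, H3K4me3 peptide (12.5 µM in substrate mix) is demethylated by KDM5BΔAP, 200 nM final, after 10 min compound exposure. Formaldehyde product is coupled through FDH (0.25 U/mL in mix) to NADH fluorescence; 30-min ΔRFU feeds dose-response curves.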
SNCA expr inh = Primary qHTS assay for inhibitors of alpha-synuclein gene (SNCA) expression; HEK-293 SNCA-luciferase knock-in, luminescence, 24 h; Potency, µM (highest dose often 57.2 µM), without a hit: at the top dose activity change, negative = inhibition, most hits filed as inhibitors; 0.17% of 140,000 active; AID 1671194, 2021;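 note: potency is the fitted concentration of half-maximal effect; plate controls were DMSO cells for no effect and cell-free wells for full effect; nearly all actives have a fitted effect of over 45% in size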
An asterisk follows results filed as active; i = inactive; ? = inconclusive; nt = no result given; [ ] = another dose, or the depositor's remark. An excerpt weighted towards active compounds, which were near 3% of everything screened. Unless noted, calls come from the whole dose curve; as a rule, active = well fitted curve in the direction sought with a large enough effect; inconclusive = small, poorly fitted or top-dose-only effect, or another doubt; inactive = no such curve, though single readings can be large; an effect the other way counts as inactive or inconclusive.

SMILES	SNCA viab count	IP6K1 inhibitor	KDM5B inh	SNCA expr inh
CC(NC(=O)Cc1c(F)cccc1Cl)C(=O)N1CCN(c2ccccn2)CC1 (stereo not drawn)	-12.6%	-0.6	?	4.6%
C=CCN(Cc1ccc(F)cc1)C1CCCC1	nt	nt	i	nt
O=C1NCC2(CCN(c3nccc(CCC(F)(F)F)n3)CC2)O1	-0.2%	-6.7	20µM*	-10.2%
C[S+](=O)([O-])CCn1ncc2cc(OCC3CCN(c4ncccn4)CC3)ccc21	-1.1%[87.6 µM]	4.5	35.5µM*	?
CC1=C[C@@H](CN2CCC[C@H]2CO)[C@H](C(C)C)C[C@H]1Cc1nnc(-c2ccc(N(C)C)cc2)o1	-27.1%	29.9	11.2µM*	-28.4%
COCCNc1ncc(-c2cccc(O)c2)c2c1OCC2	-15.6%[87.6 µM]	-7.3	?	33.2%[87.6 µM]
COc1ccccc1CNC(=O)c1cc2c(N3CCCC3)nc(C)cn2n1	4.0%	13.2	28.2µM*	-9.2%
Cc1csc(NC(=O)c2ccc3c(c2)OCCN(CCC(F)(F)F)C3)n1	-6.2%[87.6 µM]	2.4	35.5µM*	49.4%[87.6 µM]
CN(C)c1ccc(C(=O)N[C@H]2C[C@@H](c3nc(-c4ccc5ccccc5c4)no3)N(C)C2)cc1	-11.1%	8.8	35.5µM*	25.2%
Cc1cnc(C2CCN(Cc3ccc(F)cc3F)C2)n1Cc1ccccc1 (stereo not drawn)	0.7%	1.7	nt	-26.0%
Cc1c(Cl)cccc1NC(=S)NCCc1cccs1	nt	nt	i	nt
c1ccc(CN2CCCCC2c2nc(CCOCC3CCCC3)no2)nc1 (stereo not drawn)	4.2%[12.5 µM]	5.0	?	22.4µM*
C=CCNc1nc(C(=O)OC(C)C(=O)Nc2ccc(F)cc2Cl)cs1 (stereo not drawn)	nt	nt	i	nt
Cn1c(NCc2ccc3c(c2)OCO3)nc2c1c(=O)n(Cc1ccccc1Cl)c(=O)n2C	nt	nt	i	nt
COc1ccc(C(=O)NCc2nnc3c(-c4nc(C)no4)cccn23)cc1	-12.2%	29.7	25.1µM*	-2.1%
Cc1ccc2nc(C3CCN(Cc4ccc(-c5cccs5)cc4)CC3)[nH]c(=O)c2c1	-22.0%	-0.9	28.2µM*	?
CC(=O)N1CCN(c2nc(-c3c(C)noc3C)cc3c2cc(-c2ccccc2)n3C)CC1	3.2%[87.6 µM]	-2.4	39.8µM*	-0.7%[87.6 µM]
O=C(Cn1cnc2ccccc2c1=O)Nc1ccc(Cl)c(S(=O)(=O)N2CCOCC2)c1	nt	nt	i	nt
COc1ccc(OC)c([S+](=O)([O-])c2nnn3c2nc(NC2CCCC2)c2ccccc23)c1	-6.0%	3.5	?	12.5%
Cc1ccc(-n2ncc3c(N4CCCCCC4)ncnc32)cc1	-0.8%	-3.6	?	2.24µM*
Cc1nc2ccc(C(=O)NC(C(=O)O)c3c(C)n[nH]c3C)cc2[nH]1 (stereo not drawn)	-1.3%	11.4	i	32.2%
Cc1nn(C)cc1C(=O)N1CCC2(CC1)CN(c1ncccn1)CC2CO (stereo not drawn)	?	11.7	28.2µM*	-16.2%
Cn1ncc2c(C(=O)N3CCCC3)cc(-c3ccc(C(F)(F)F)cc3)nc21	nt	-9.1	nt	nt
CCCCNC(=O)CN1C(=O)COc2ccc(S(=O)(=O)N3CCCC3)cc21	-18.6%	-7.3	i	-2.9%
CS(=O)(=O)c1ccc(-c2nc(C(=O)NCc3cccnc3)n3ccncc23)cc1	?	18.7	10µM*	-18.2%
SMILES	SNCA viab count	IP6K1 inhibitor	KDM5B inh	SNCA expr inh
O=C(NCC1Cn2cccc2CN1Cc1ccccc1)Nc1ccccc1 (stereo not drawn)	1.6%	-10.4	nt	-0.6%
COc1ccc(-c2cc3c(cn2)CN(Cc2cccnc2)CCN3)cc1OC	2.4%[87.6 µM]	-18.2	?	45.6%[87.6 µM]
Cc1ccc(-c2ncc(NC(=O)c3cccs3)cn2)cc1	6.1%	-5.0	31.6µM*	72.5%
CN(C)[C@@H]1C[C@@H](CO)N(Cc2cc(=O)n3c4c(cccc24)CCC3)C1	-9.0%	6.5	22.4µM*	10.1%
Cc1[nH]c2c(C(=O)NC3CCCC3)cccc2c1C	nt	nt	i	nt
O=C(Cn1c(=O)n(-c2ccc(Cl)cc2)c(=O)c2c3c(sc21)CCC3)c1ccc(F)cc1	4.0%	1.5	?	20µM*
O=C(O)Cn1ccc2cc(OCC3CCN(C(=O)Cc4ccccc4)CC3)cnc21	2.6%[87.6 µM]	-3.9	39.8µM*	-12.3%[87.6 µM]
